Of roughly 8,800 targets only a part is listed; those with a hit were picked by preference. About 0.5% of all pairs of compound and target were hits.
These targets were tested with CC[C@@H]1C(=O)N(C)c2cnc(Nc3ccc(C(=O)N[C@H]4CC[C@H](N5CCN(CC6CC6)CC5)CC4)cc3OC)nc2N1C(C)C [volasertib] (assay: log2 fold change, soluble protein after heating vs DMSO (PISA); higher = thermal stabilisation; K562 lysate, 10 uM; active = over 0.2 and 3.5 SD of the protein, either way, in both replicates (recomputed)).
In short: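 Dounce homogenisation of K562 pellets in PBS pH 7.4 with 1 mM MgCl2 produced a crude extract, used at 1 mg/mL protein. Exposure to 10 μM compound lasted 30 min, and aliquots were then heated for 3 min across 48°C-58°C, pooled and brought to 0.5% NP-40 at 4°C. The supernatant after 21,000xg for 90 min was quantified by TMTpro 16plex LC-MS/MS with channel sums equalised. Duplicate values are given as log-two fold change in thermal stability relative to solvent controls.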

Chain of UniProt Q12769 (Q12769 whole entry, looked up): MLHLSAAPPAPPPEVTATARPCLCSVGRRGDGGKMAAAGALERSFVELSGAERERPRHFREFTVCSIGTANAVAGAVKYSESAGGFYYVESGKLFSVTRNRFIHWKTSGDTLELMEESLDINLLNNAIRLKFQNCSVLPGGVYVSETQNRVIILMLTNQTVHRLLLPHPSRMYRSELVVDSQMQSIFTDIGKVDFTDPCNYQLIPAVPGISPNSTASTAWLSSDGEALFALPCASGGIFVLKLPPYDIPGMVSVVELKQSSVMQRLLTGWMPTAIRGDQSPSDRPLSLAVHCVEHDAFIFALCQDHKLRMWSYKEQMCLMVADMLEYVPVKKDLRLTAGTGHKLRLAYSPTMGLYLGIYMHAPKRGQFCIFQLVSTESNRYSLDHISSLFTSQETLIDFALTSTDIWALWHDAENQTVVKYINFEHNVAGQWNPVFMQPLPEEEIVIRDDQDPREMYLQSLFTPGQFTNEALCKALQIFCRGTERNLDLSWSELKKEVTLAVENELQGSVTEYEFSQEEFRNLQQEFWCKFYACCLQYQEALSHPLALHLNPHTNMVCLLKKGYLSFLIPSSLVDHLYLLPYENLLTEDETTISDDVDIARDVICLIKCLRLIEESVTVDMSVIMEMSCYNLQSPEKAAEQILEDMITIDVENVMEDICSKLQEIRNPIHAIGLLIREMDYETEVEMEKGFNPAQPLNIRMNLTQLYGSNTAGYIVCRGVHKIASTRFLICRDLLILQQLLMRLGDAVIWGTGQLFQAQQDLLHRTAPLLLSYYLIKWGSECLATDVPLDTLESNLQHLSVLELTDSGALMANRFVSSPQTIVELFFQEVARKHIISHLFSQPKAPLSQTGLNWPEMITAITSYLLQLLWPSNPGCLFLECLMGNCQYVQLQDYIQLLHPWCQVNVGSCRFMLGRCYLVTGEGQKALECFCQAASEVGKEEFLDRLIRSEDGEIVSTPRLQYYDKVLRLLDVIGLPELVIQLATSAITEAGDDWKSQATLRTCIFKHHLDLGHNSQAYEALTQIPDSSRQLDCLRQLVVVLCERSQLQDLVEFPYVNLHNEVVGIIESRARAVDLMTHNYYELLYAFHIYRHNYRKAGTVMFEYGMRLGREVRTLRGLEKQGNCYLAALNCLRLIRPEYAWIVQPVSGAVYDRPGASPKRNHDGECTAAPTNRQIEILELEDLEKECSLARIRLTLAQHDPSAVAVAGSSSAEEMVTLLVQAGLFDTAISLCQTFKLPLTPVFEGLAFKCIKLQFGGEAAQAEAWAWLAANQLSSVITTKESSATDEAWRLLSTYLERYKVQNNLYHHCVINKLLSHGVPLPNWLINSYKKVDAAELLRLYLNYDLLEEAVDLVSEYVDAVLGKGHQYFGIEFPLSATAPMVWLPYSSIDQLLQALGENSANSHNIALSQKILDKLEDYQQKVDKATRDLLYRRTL
Chain of UniProt O75607 (O75607 whole entry, looked up): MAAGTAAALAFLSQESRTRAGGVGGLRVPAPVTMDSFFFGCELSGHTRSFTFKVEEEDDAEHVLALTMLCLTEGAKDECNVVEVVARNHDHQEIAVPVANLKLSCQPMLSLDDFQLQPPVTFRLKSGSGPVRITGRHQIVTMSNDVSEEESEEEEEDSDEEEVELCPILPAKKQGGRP
Chain of UniProt Q9NZJ9 (Q9NZJ9 whole entry, looked up): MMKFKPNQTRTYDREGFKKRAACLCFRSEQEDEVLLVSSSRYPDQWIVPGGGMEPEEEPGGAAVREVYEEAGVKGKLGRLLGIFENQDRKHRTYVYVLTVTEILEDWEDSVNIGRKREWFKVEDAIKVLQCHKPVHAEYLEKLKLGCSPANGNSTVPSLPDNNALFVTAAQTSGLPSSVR
Chain of UniProt Q9UBD5 (Q9UBD5 whole entry, looked up): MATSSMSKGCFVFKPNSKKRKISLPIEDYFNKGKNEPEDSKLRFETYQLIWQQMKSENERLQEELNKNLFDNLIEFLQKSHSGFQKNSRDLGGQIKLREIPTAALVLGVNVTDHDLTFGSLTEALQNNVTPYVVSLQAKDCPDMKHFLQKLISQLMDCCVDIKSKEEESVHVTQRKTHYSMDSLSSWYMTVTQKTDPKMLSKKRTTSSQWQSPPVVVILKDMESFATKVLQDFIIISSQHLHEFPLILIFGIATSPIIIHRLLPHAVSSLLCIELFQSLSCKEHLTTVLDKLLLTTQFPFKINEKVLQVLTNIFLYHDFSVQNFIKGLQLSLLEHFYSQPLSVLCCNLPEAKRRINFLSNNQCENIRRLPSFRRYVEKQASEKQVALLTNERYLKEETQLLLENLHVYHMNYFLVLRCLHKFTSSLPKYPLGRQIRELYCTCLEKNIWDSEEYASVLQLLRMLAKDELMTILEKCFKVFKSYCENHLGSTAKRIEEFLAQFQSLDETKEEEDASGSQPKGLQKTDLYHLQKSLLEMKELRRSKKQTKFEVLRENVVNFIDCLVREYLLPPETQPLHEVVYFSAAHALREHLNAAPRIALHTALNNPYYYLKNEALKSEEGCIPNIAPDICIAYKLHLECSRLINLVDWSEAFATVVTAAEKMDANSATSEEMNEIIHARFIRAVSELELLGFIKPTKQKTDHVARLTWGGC
Chain of UniProt Q96RE7 (Q96RE7 whole entry, looked up): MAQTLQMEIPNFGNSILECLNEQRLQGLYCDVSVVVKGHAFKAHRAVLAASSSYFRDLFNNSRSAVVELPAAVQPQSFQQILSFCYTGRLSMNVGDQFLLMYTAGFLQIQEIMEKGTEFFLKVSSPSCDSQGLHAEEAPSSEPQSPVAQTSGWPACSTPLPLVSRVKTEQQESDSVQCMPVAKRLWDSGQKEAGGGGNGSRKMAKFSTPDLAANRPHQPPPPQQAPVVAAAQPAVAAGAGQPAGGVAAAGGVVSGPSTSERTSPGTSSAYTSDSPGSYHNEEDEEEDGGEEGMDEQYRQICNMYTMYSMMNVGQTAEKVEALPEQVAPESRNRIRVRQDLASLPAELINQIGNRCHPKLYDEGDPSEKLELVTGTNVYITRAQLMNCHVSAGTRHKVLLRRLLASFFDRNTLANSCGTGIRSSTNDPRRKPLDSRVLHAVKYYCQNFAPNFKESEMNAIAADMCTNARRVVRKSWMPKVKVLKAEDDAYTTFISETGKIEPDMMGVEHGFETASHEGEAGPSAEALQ
Chain of UniProt Q9Y6R0 (Q9Y6R0 whole entry, looked up): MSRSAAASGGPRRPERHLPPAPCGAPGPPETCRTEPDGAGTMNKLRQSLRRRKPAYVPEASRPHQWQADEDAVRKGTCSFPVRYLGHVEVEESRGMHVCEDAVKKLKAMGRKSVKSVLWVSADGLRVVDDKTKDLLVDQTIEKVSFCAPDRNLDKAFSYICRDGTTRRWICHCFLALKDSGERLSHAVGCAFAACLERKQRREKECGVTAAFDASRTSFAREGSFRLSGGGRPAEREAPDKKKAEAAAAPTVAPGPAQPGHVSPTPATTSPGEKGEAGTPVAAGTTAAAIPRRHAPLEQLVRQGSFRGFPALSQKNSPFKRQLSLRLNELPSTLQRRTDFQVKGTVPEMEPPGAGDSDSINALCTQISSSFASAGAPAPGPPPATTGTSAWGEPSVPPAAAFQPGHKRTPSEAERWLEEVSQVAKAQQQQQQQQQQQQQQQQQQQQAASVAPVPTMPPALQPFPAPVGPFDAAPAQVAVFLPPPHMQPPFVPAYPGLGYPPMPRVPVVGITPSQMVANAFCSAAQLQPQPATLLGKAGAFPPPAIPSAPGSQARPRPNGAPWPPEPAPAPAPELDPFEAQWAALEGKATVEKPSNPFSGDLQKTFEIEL
Chain of UniProt Q9Y217 (Q9Y217 whole entry, looked up): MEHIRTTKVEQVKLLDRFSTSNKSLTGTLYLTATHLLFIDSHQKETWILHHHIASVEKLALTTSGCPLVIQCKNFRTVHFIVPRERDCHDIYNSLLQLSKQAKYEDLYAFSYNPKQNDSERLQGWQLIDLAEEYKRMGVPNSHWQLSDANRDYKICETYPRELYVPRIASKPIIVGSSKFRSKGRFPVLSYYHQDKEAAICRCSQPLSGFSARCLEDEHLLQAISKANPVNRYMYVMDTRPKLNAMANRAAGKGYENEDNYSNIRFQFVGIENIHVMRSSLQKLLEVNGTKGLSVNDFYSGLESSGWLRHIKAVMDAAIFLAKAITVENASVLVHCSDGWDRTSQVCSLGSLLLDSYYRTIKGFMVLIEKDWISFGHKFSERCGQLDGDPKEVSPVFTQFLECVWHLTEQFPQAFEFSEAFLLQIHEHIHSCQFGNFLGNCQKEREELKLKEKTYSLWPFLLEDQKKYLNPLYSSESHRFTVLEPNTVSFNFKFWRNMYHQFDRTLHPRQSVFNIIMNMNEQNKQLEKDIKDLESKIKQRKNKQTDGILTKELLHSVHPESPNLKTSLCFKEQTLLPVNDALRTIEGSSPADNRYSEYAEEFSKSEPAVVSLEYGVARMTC
Chain of UniProt Q96DH6 (Q96DH6 whole entry, looked up): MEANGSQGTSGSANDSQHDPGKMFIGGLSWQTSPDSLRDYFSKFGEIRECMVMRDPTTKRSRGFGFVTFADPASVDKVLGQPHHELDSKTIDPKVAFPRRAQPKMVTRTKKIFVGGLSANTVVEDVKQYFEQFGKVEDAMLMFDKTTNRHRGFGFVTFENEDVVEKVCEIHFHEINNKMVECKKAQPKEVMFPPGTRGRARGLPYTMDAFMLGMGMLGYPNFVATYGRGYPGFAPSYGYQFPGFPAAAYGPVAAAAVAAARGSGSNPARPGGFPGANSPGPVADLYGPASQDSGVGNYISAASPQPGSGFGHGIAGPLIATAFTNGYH
Chain of UniProt Q9Y639 (Q9Y639 whole entry, looked up): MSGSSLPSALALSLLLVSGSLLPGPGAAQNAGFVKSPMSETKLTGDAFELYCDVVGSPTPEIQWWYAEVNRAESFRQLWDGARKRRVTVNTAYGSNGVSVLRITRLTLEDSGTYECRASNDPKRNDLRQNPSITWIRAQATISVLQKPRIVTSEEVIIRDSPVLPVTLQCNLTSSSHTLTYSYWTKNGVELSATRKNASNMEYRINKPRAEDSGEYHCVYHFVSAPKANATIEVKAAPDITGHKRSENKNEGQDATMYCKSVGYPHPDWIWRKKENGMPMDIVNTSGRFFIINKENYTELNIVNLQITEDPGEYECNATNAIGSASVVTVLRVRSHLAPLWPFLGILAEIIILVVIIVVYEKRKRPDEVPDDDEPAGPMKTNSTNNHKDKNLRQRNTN

Target | log2 fold change
NUMBL (UniProt Q9Y6R0) | -0.037 (inactive)
OPA1 isoform 2 (UniProt O60313) | -0.033 (inactive)
MTHFD1L (UniProt B7ZM99) | -0.002 (inactive)
PARD3 (UniProt Q8TEW0) | -0.016 (inactive)
NACC1 (UniProt Q96RE7) | 0.008 (inactive)
NEDD8 (UniProt Q15843) | 0.045 (inactive)
PANK4 (UniProt Q9NVE7) | -0.091 (inactive)
NAA35 (UniProt Q5VZE5) | -0.026 (inactive)
OGFR (UniProt Q9NZT2) | -0.067 (inactive)
MTMR6 (UniProt Q9Y217) | -0.024 (inactive)
OTC (UniProt P00480) | 0.018 (inactive)
NELFCD (UniProt Q8IXH7) | -0.032 (inactive)
NFATC2IP (UniProt Q8NCF5) | 0.006 (inactive)
NUDT4 isoform 2 (UniProt Q9NZJ9) | 0.005 (inactive)
NADK2 (UniProt Q4G0N4) | 0.008 (inactive)
NUP98 (UniProt P52948) | -0.071 (inactive)
NR3C1 isoform 3 (UniProt P04150) | -0.046 (inactive)
PAXBP1 (UniProt Q9Y5B6) | -0.058 (inactive)

Target | log2 fold change
NCAPD3 (UniProt P42695) | -0.088 (inactive)
NPLOC4 isoform 2 (UniProt Q8TAT6) | -0.011 (inactive)
N4BP2 (UniProt Q86UW6) | -0.014 (inactive)
NCAPD2 (UniProt Q15021) | -0.057 (inactive)
NCAPG (UniProt Q9BPX3) | -0.023 (inactive)
NOSTRIN (UniProt Q8IVI9) | -0.029 (inactive)
NUP160 (UniProt Q12769) | -0.105 (inactive)
MT-CYB (UniProt P00156) | 0.056 (inactive)
PARG (UniProt Q86W56) | -0.018 (inactive)
OSGEP (UniProt Q9NPF4) | -0.037 (inactive)
ORC3 isoform 2 (UniProt Q9UBD5) | -0.059 (inactive)
MTHFD1, A0A384N5Y3 | -0.112 (inactive)
NAA38 isoform 2 (UniProt Q9BRA0) | 0.025 (inactive)
NPTN (UniProt Q9Y639) | -0.038 (inactive)
NUP133 (UniProt Q8WUM0) | -0.081 (inactive)
MSI2 (UniProt Q96DH6) | -0.023 (inactive)
PAN2 isoform 2 (UniProt Q504Q3) | -0.132 (inactive)
NPM3 (UniProt O75607) | -0.015 (inactive)

From the supplement of paper PMC10849652
